Laboratory results taken from the supplement of paper PMC10849652.
About 7,900 targets were measured; listed, in parts, are those with a hit and a random draw of the rest. About 0.6% of all pairs of compound and target were hits. Values without a mark were called inactive.

Key:
Assay in all cases: log2 fold change, soluble protein after heating vs DMSO (PISA); higher = thermal stabilisation; K562 cells, 10 uM, 30 min; active = over 0.2 and 3.5 SD of the protein, either way, in both replicates (recomputed)
[1] = compound: COC1=CC=C(C=C1)CN2C=CC3=C2C=C(C=C3)C(=O)NO
Method in brief: (§1)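 Aliquots of K562 cells (2×10^6 cells/mL) treated with 10 μM compound for 30 min were heated for 3 min over 48°C-58°C. After pooling and extraction in PBS with 0.5% NP-40 at 4°C, soluble protein from a 21,000xg, 90 min spin was quantified by TMTpro 16plex LC-MS/MS with channel sums equalised. Thermal stability is expressed against control samples, from duplicates, as a log2 fold change.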

filanesib = compound: CON(C)C(=O)N1N=C(c2cc(F)ccc2F)S[C@@]1(CCCN)c1ccccc1 [filanesib]
Method in brief: as §1

zotarolimus = compound: CO[C@H]1C[C@@H]2CC[C@@H](C)[C@@](O)(O2)C(=O)C(=O)N2CCCC[C@H]2C(=O)O[C@H]([C@H](C)C[C@@H]2CC[C@H](n3cnnn3)[C@H](OC)C2)CC(=O)[C@H](C)/C=C(\C)[C@@H](O)[C@@H](OC)C(=O)[C@H](C)C[C@H](C)/C=C/C=C/C=C/1C [zotarolimus]
Method in brief: as §1

idasanutlin = compound: COc1cc(C(=O)O)ccc1NC(=O)[C@@H]1N[C@@H](CC(C)(C)C)[C@](C#N)(c2ccc(Cl)cc2F)[C@H]1c1cccc(Cl)c1F [idasanutlin]
Method in brief: as §1

alisertib = compound: COc1cc(Nc2ncc3c(n2)-c2ccc(Cl)cc2C(c2c(F)cccc2OC)=NC3)ccc1C(=O)O [alisertib]
Method in brief: as §1

[2] = compound: COc1cc2nc(-c3cc(F)ccc3O)nc(N[C@@H]3CNC[C@H]3C(C)(C)O)c2cc1OC
Method in brief: as §1

gefitinib = compound: COc1cc2ncnc(Nc3ccc(F)c(Cl)c3)c2cc1OCCCN1CCOCC1 [gefitinib]
Method in brief: as §1

[3] = compound: COc1cccc2cc(-c3nc([C@H]4CC[C@H](C(=O)O)CC4)n4ncnc(N)c34)[nH]c12
Method in brief: as §1

lapatinib = compound: CS(=O)(=O)CCNCc1ccc(-c2ccc3ncnc(Nc4ccc(OCc5cccc(F)c5)c(Cl)c4)c3c2)o1 [lapatinib]
Method in brief: as §1

pictilisib = compound: CS(=O)(=O)N1CCN(Cc2cc3nc(-c4cccc5[nH]ncc45)nc(N4CCOCC4)c3s2)CC1 [pictilisib]
Method in brief: as §1

[4] = compound: CS(=O)(=O)c1ccc(-c2cnc(N)c(C(=O)Nc3ccccc3)n2)cc1
Method in brief: as §1

crizotinib = compound: C[C@@H](Oc1cc(-c2cnn(C3CCNCC3)c2)cnc1N)c1c(Cl)ccc(F)c1Cl [crizotinib]
Method in brief: as §1

[5] = compound: C[C@@H]1COCCN1C2=NC(=NC(=C2)C3(CC3)S(=O)(=O)C)C4=C5C=CNC5=CC=C4
Method in brief: as §1

[6] = compound: C[C@H](C1=CC=C(C=C1)C(=O)NC2=C3C=CNC3=NC=C2)N
Method in brief: as §1

duvelisib = compound: C[C@H](Nc1ncnc2nc[nH]c12)c1cc2cccc(Cl)c2c(=O)n1-c1ccccc1 [duvelisib]
Method in brief: as §1

gandotinib = compound: Cc1cc(Nc2cc(CN3CCOCC3)c3nc(C)c(Cc4ccc(Cl)cc4F)n3n2)n[nH]1 [gandotinib]
Method in brief: as §1

tozasertib = compound: Cc1cc(Nc2cc(N3CCN(C)CC3)nc(Sc3ccc(NC(=O)C4CC4)cc3)n2)n[nH]1 [tozasertib]
Method in brief: as §1

[7] = compound: Cc1cc(SCc2sc(-c3ccc(C(F)(F)F)cc3)nc2C)ccc1OCC(=O)O
Method in brief: as §1

doramapimod = compound: Cc1ccc(-n2nc(C(C)(C)C)cc2NC(=O)Nc2ccc(OCCN3CCOCC3)c3ccccc23)cc1 [doramapimod]
Method in brief: as §1

ispinesib = compound: Cc1ccc(C(=O)N(CCCN)[C@@H](c2nc3cc(Cl)ccc3c(=O)n2Cc2ccccc2)C(C)C)cc1 [ispinesib]
Method in brief: as §1

UniProt Q03014, sequence (Q03014 whole entry, looked up): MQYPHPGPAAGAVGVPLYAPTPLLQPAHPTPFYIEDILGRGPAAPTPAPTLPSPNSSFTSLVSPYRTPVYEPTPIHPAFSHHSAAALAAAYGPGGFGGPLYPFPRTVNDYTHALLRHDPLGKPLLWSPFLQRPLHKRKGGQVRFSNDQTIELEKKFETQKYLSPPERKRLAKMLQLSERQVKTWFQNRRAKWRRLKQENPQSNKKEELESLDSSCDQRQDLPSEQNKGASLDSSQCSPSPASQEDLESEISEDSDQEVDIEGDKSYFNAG
UniProt P49841, sequence (P49841 whole entry, looked up): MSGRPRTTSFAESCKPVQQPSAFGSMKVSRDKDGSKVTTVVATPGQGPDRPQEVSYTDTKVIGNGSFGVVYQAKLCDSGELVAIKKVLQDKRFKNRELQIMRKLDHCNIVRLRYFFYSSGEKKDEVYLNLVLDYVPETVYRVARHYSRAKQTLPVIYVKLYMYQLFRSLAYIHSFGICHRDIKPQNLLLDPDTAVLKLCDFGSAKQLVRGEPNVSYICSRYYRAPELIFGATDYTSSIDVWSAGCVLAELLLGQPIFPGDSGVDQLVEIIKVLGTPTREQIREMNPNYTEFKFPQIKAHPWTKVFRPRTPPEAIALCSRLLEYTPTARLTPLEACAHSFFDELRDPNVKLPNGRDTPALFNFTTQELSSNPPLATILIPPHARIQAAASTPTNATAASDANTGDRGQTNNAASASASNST
UniProt Q9H4G4, sequence (Q9H4G4 whole entry, looked up): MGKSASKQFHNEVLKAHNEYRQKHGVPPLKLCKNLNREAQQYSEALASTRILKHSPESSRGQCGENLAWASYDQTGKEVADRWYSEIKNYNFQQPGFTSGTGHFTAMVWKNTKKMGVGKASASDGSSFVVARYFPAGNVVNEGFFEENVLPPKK
UniProt Q5SSJ5, sequence (Q5SSJ5 whole entry, looked up): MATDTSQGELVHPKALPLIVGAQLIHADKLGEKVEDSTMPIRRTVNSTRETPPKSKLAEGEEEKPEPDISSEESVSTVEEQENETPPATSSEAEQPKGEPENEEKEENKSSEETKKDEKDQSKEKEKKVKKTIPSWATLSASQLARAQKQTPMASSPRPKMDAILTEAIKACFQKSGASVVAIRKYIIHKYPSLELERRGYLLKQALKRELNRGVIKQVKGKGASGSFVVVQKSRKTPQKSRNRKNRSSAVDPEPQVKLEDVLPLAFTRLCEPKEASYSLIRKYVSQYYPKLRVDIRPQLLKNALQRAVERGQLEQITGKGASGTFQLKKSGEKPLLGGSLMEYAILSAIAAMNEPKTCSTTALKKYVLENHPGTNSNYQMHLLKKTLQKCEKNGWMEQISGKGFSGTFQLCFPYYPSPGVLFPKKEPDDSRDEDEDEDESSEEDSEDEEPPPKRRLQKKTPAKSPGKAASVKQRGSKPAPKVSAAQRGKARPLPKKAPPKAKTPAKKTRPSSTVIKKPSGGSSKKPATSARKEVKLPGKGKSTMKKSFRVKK
UniProt P02008, sequence (P02008 whole entry, looked up): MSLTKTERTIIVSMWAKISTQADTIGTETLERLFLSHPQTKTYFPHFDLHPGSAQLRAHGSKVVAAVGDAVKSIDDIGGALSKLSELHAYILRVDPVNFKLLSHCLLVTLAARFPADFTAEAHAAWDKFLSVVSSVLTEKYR
UniProt P78417, sequence (P78417 whole entry, looked up): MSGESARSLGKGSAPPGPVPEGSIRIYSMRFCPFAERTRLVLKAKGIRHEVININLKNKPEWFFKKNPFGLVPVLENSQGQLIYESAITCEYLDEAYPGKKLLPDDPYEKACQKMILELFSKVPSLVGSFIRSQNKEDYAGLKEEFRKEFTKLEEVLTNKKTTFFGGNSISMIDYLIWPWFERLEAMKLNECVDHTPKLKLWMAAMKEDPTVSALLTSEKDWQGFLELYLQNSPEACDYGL
UniProt Q01628, sequence (Q01628 whole entry, looked up): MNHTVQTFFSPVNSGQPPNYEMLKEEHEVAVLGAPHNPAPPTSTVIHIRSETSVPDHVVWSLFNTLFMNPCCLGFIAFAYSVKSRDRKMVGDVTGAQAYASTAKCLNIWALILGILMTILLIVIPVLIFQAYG
UniProt O43524, sequence (O43524 whole entry, looked up): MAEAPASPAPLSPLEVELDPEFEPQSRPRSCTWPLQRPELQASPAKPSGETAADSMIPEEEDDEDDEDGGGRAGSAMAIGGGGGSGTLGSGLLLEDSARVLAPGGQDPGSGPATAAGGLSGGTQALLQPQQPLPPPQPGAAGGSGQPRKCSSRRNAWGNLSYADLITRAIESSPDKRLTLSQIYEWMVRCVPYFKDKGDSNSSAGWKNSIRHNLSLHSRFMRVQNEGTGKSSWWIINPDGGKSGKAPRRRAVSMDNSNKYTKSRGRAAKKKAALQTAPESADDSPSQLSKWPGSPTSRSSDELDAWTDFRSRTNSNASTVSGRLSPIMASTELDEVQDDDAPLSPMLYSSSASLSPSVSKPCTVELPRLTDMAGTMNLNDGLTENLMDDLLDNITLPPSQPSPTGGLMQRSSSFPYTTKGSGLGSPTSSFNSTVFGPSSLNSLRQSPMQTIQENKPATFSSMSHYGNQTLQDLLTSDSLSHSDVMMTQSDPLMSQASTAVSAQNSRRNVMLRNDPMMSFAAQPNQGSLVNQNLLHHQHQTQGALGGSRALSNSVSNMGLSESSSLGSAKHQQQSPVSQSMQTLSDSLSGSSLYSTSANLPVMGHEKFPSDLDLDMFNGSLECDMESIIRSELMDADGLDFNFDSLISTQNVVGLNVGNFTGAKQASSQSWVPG
UniProt O14526, sequence (O14526 whole entry, looked up): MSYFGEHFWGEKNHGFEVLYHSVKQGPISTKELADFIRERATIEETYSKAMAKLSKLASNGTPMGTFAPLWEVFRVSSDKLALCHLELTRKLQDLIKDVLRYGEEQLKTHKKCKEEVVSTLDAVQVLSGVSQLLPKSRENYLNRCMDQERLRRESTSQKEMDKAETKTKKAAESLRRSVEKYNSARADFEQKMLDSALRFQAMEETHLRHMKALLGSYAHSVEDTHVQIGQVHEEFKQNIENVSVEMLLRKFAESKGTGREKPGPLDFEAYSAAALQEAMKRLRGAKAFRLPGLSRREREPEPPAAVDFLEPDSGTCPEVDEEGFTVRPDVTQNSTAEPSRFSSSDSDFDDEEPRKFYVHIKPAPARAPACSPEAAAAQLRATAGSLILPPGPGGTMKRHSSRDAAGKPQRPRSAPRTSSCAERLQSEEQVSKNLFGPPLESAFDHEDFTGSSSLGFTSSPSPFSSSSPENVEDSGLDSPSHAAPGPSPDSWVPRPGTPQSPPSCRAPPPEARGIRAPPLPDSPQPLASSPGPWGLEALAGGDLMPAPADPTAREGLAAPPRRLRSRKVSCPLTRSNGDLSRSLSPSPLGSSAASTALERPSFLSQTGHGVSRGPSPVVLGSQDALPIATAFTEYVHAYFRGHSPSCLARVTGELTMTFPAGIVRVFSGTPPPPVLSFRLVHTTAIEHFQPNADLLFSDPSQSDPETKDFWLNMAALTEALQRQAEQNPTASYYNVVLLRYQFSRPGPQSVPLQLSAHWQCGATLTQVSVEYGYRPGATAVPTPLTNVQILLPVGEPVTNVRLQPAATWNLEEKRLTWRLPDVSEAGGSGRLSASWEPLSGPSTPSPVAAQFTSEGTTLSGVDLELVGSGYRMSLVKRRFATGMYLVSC
UniProt O43427, sequence (O43427 whole entry, looked up): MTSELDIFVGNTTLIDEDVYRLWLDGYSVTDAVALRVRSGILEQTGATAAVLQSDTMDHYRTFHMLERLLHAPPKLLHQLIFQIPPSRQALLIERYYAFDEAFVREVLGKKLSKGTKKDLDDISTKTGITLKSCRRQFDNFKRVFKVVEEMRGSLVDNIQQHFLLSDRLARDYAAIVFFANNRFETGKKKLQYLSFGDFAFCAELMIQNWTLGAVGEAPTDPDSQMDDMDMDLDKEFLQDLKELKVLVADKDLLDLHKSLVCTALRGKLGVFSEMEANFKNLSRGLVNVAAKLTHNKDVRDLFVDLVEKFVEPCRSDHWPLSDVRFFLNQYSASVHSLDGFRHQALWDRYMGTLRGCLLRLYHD
UniProt Q53T59, sequence (Q53T59 whole entry, looked up): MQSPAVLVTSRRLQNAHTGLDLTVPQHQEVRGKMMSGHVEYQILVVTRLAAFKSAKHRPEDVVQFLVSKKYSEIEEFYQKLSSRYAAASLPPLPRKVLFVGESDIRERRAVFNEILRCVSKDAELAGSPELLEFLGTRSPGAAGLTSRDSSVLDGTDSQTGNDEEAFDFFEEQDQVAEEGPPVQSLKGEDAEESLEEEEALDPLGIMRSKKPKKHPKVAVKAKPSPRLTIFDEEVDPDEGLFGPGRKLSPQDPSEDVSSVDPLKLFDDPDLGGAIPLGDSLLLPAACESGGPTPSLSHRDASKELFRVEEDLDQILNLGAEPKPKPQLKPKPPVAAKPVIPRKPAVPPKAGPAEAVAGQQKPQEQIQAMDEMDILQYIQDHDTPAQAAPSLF
UniProt O94925, sequence (O94925 whole entry, looked up): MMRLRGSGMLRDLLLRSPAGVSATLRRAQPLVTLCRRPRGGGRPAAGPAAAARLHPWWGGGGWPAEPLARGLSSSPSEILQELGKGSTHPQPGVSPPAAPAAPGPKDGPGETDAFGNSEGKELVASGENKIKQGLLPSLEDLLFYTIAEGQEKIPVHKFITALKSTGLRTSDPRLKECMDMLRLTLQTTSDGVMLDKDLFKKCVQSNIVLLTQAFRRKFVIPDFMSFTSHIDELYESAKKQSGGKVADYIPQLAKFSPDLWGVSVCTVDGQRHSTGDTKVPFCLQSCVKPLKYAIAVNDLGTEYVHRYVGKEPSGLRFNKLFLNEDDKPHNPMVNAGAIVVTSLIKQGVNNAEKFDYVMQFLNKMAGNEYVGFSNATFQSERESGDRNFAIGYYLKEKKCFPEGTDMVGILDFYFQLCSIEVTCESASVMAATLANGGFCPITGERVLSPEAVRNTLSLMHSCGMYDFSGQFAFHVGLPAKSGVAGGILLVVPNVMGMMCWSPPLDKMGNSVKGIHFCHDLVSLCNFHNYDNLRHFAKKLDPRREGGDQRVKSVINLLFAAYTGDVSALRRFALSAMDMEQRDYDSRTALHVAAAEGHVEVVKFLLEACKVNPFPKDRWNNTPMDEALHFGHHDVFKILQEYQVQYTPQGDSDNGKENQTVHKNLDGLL

| Target | log2 fold change [1] | log2 fold change (filanesib) | log2 fold change (zotarolimus) | log2 fold change (idasanutlin) | log2 fold change (alisertib) | log2 fold change [2] | log2 fold change (gefitinib) | log2 fold change [3] | log2 fold change (lapatinib) | log2 fold change (pictilisib) | log2 fold change [4] | log2 fold change (crizotinib) | log2 fold change [5] | log2 fold change [6] | log2 fold change (duvelisib) | log2 fold change (gandotinib) | log2 fold change (tozasertib) | log2 fold change [7] | log2 fold change (doramapimod) | log2 fold change (ispinesib) |
| --- | --- | --- | --- | --- | --- | --- | --- | --- | --- | --- | --- | --- | --- | --- | --- | --- | --- | --- | --- | --- |
| GSTO1 (UniProt P78417) | -0.015 | -0.031 | -0.017 | -0.037 | -0.063 | -0.048 | -0.001 | 0.021 | 0.02 | -0.033 | 0.047 | 0 | 0.013 | -0.072 | 0.064 | -0.017 | -0.01 | 0 | -0.02 | 0.036 |
| HHEX (UniProt Q03014) | 0.178 | -0.007 | -0.102 | 0.035 | 0.002 | -0.04 | -0.016 | 0.053 | -0.004 | -0.012 | -0.014 | -0.027 | -0.104 | 0.49 | -0.072 | -0.042 | -0.019 | 0.021 | 0.05 | -0.128 |
| GLS isoform 3 (UniProt O94925) | -0.021 | -0.029 | 0.008 | -0.26 | -0.003 | 0.216 | 0.041 | 0.031 | 0 | 0.078 | 0.038 | 0.021 | 0.256 | -0.007 | 0.077 | -0.264 | 0.014 | 0.064 | 0.023 | 0.219 |
| HSPA8 (UniProt E9PN89) | -0.312 | 0.126 | -0.036 | 0.113 | 0.042 | 0.191 | 0.035 | 0.126 | -0.426 | 0.134 | 0.12 | 0.063 | 0.024 | 0.377 |  | -0.068 | -0.122 |  | 0 |  |
| GSK3B isoform 2 (UniProt P49841) | 0.133 | -0.034 | 0.013 | -0.121 |  | 0.056 | -0.041 | 0.022 | -0.013 | 0.014 | 0.09 | -0.053 | -0.032 | -0.143 | -0.015 | -0.108 | -0.043 | 0.015 | -0.013 | 0.059 |
| HIST2H2BF isoform 2 (UniProt Q5QNW6) | 0.062 | 0.248 | -0.163 | 0.437 | 0.081 | -0.112 | 0.053 | -0.314 | 0.047 | -0.137 | -0.049 | -0.095 | -0.279 | 0.38 | -0.051 | -0.018 | 0.119 | -0.064 | 0.253 | -0.178 |
| IFITM3 (UniProt Q01628) | 0.055 | 0.008 | 0.007 | 0.07 | -0.121 | -0.017 | 0.09 | 0.089 | 0.004 |  | -0.038 | -0.027 | 0.069 | -0.085 | 0.22 |  | -0.002 | -0.094 | 0.038 | 0.07 |
| HS1BP3 (UniProt Q53T59) | 0.032 | -0.085 | 0.02 | 0.039 |  | 0.087 | -0.196 |  | 0.118 |  | 0.06 | -0.044 | 0.028 | 0.143 | 0.096 |  |  | -0.012 | 0.089 | -0.165 |
| FHOD1 (UniProt Q9Y613) | -0.044 | 0.084 | 0.095 | 0.127 | -0.161 | 0.186 | -0.005 | -0.253 | 0.014 | 0.01 | 0.033 | -0.107 | -0.174 | 0.58 (active) | -0.121 | 0.105 |  | 0.085 | 0.235 | -0.193 |
| HNRNPUL1 (UniProt M0R247) | -0.028 | 0.029 | -0.468 | 0.277 |  | 0.117 | 0.1 |  | -0.15 |  | -0.057 | 0.151 |  | 0.722 | 0.673 |  | -0.187 | -0.374 | -0.014 |  |
| GLIPR2 (UniProt Q9H4G4) | 0 | -0.147 | 0.024 | 0.096 | -0.031 | -0.239 |  | -0.036 | 0.103 | -0.011 | 0.034 | -0.243 | -0.018 | -0.064 | 0.1 | 0.157 | -0.062 | 0.007 | -0.01 | -0.459 (active) |
| FCHO1 (UniProt O14526) | 0.061 | 0.055 | 0.068 | 0.072 | -0.055 | 0.256 | 0.046 | 0.022 | -0.105 |  | 0.033 | -0.118 | 0.158 | 0.161 | -0.039 |  | 0.043 | 0.109 | -0.009 | -0.264 |
| FIBP (UniProt O43427) | 0.083 | -0.051 | -0.047 | 0.03 | 0.016 | 0.042 |  | -0.084 | 0.008 | 0.185 | 0.022 | -0.043 | 0.257 | 0.118 | 0.041 | -0.094 | -0.144 | 0.02 | -0.048 | -0.052 |
| HBZ (UniProt P02008) | 0.012 | -0.003 | 0.035 | 0.045 | -0.077 | -0.055 | 0.003 | 0.093 | 0.007 | -0.006 | 0.017 | 0.09 | 0.174 | -0.067 | 0.045 | 0.084 | -0.005 | 0.014 | -0.005 | 0.21 |
| FOXO3 (UniProt O43524) | 0.027 | -0.069 | 0.083 | 0.154 | 0.149 | -0.067 |  | -0.068 | -0.106 | -0.09 | -0.028 | -0.423 (active) | -0.444 | 0.013 | -0.354 | -0.061 | -0.095 | 0.16 | 0.005 | -0.095 |
| HP1BP3 (UniProt Q5SSJ5) | 0.041 | 0.145 | -0.003 | 0.095 | -0.069 | -0.053 | 0.154 | -0.024 | 0.044 | 0.04 | 0.002 | -0.121 | -0.013 | 0.163 | -0.097 | 0.039 | -0.011 | 0.121 | 0.035 | -0.079 |
| FUT8 (UniProt Q9BYC5) | -0.156 | -0.043 | -0.019 | -0.066 | 0.022 |  | 0.084 | -0.03 |  | -0.032 | 0.018 | -0.235 | 0.077 | -0.011 | -0.007 | 0.034 | -0.14 | 0.178 | -0.017 | -0.148 |
